From PubChem BioAssay
Marburg entry inh = blocks Marburg virus binding to or entry into cells. Potency, µM (titrated, usually from 37.8 µM), for inactives: at the highest dose activity change, negative = inhibition, actives largely listed as inhibitors. Marburg virus pseudotyped entry inhibition, cell reporter. AID 540276. actives 1.8% (n = 300,000); calls by dose curve; tested in HEK293 cells; also: potency is read from the fitted curve at half-maximal effect
VACV Venus inh = inhibitors of vaccinia virus (Venus reporter) | Vaccinia virus Venus reporter expression, fluorescence | Potency, µM (highest dose often 36.5 µM), without a hit: at the highest dose activity change, negative = inhibition, hits mostly inhibitors | actives 0.46% (n = 330,000); calls by dose curve; tested in A549 cells; also: potency is read from the fitted curve at half-maximal effect; nearly all actives have a fitted effect of over 30% in size
Lassa entry inh = blocks Lassa virus binding to or entry into cells; actives 1.2% (n = 300,000); AID 540256; Potency, µM (series often up to 37.9 µM), for inactives: top-dose activity change, negative = inhibition, actives largely listed as inhibitors; Lassa virus pseudotype entry inhibition, cell reporter; calls by dose curve; tested in HEK293 cells; also: potency is read from the fitted curve at half-maximal effect; nearly all actives have a fitted effect of over 50% in size
HCMV antiviral = inhibitors of human cytomegalovirus; HFF cells, HCMV-luciferase reporter, 72 h; stronger effect = lower value; activity change, negative = inhibition, % at 57.5 µM; actives 4.5% (n = 410,000); AID 1259415; in the data active = activity change below about -60%; inconclusive = no clear call, values can overlap the other calls; inactive = above about -39%
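HFF cells seeded 16 h at 37C, treated with compounds, infected with luciferase-reporter HCMV at MOI 1 PFU/cell; luciferase read at 72 h post infection, normalized to buffer-only and Salinomycin controls.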
FMDV antiviral = foot and mouth disease virus antiviral activity | FMDV antiviral cell-based qHTS | Potency, µM (top dose mostly 57.9 µM), inactives show top-dose activity change, negative = inhibition, actives largely listed as inhibitors | actives 1.2% (n = 410,000) | AID 1159524; calls by dose curve; tested in HEK293T cells; also: read-out not given here; potency is read from the fitted curve at half-maximal effect; nearly all actives have a fitted effect of over 45% in size
VACV mCherry inh = inhibitors of vaccinia virus infection (mCherry reporter signal) | Vaccinia virus mCherry reporter infection, fluorescence | Potency, µM (doses to about 36.5 µM), for inactives: at the top dose activity change, negative = inhibition, actives largely listed as inhibitors | actives 0.63% (n = 310,000) | AID 720579; calls by dose curve; tested in A549 cells; also: potency is read from the fitted curve at half-maximal effect; nearly all actives have a fitted effect of over 35% in size
Numbers without * were called inactive; i = inactive; ? = inconclusive; . = no result given; + = active, no number; ! = not confirmed by another sample; [ ] = another dose, or the depositor's remark. Sampled rows, rich in hits. Any-hit rate of the full collection: about 6.5%. % is scaled to controls: 0 for no effect and ±100 for the full control effect.

SMILES	Marburg entry inh	VACV Venus inh	Lassa entry inh	HCMV antiviral	FMDV antiviral	VACV mCherry inh
CCOC(=O)c1c2c(n(Cc3ccccc3)c1C)C(=O)C(=O)c1ccccc1-2	5.62µM*	4.47µM*	?	0.0	20µM*	?
Cc1ccc(Oc2c(C(F)(F)F)oc3c(CN4CCCCC4C)c(O)ccc3c2=O)cc1 (centres undefined)	-2.2%[46.1 µM]	0.9%	23.7%[46.1 µM]	-7.4	-8.6%	-12.2%
CCC(C)NC(=O)COC(=O)c1csc2c1CCCC2 (centres undefined)	.	-9.0%	.	-12.4	3.55µM*	-12.2%
CCC(C)C(=O)Nc1nc(-c2ccc3c(c2)NC(=O)CO3)cs1 (centres undefined)	?	.	-2.4%	65.7	-18.6%	.
CCN(CC)c1ccc(C(NC(=O)C(C)C)c2ccc3cccnc3c2O)cc1 (centres undefined)	.	?	.	-98.7*	-21.6%	?
COc1ccc(CCN2C(=O)C3C4C=CC(C3C2=O)C2C(=O)N(CCc3ccc(OC)c(OC)c3)C(=O)C42)cc1OC (centres undefined)	-6.7%	.	?	-94.2*	?	.
Cc1cc(C)cc(OCC(=O)NNC(=O)c2ccccn2)c1	.	.	.	-97.3*	-11.6%	.
Cc1ccnc(N/C=C(\C#N)c2nc(-c3cccc(Br)c3)cs2)c1	?	-5.0%	?	-80.3*	-10.4%	-11.4%
O=[N+]([O-])c1ccc2nc(/C=C/c3ccc(Cl)cc3)[nH]c2c1	?	?	?	-85.8*	.	-20.0%
C[C@@H]1O[C@@H](O[C@H]2C[C@@H](O)[C@]3(CO)[C@H]4[C@H](O)C[C@]5(C)[C@@H]([C@@H]6COC(=O)C6)CC[C@]5(O)[C@@H]4CC[C@]3(O)C2)[C@H](O)[C@H](O)[C@H]1O	0.316µM*	.	.	.	.	.
CCOc1ccc(OCC)c(NC(=O)c2csc3c2CCCC3)c1	-6.9%[46.1 µM]	-10.9%	.	-30.1	-7.3%	-20.1%
CCc1ccccc1NS(=O)(=O)c1ccc(OC)c2ncccc12	.	-6.1%	?	?	6.8%	-10.3%
COc1ccc(NC(=O)CS(=O)c2ccc(F)cc2)cc1 (centres undefined)	1.7%[46.1 µM]	-1.5%	28.5%[46.1 µM]	1.5	16.9%	-14.8%
Cc1cccc2cc3c(nc12)SC(=NCC1CCCO1)N(Cc1ccco1)C3 (centres undefined)	?	-13.5%	?	.	?	-20.0%
COc1ccc(OC)c(-c2cc(Cl)c3c(c2)CC(CNC(=O)c2cnn4cccnc24)O3)c1 (centres undefined)	.	1.7%	.	.	32.5%	-8.5%
Cc1cccc(OCC(=O)NCC2(N3CCN(C)CC3)CCCCC2)c1C	?	-12.1%	-21.5%[46.1 µM]	?	-5.0%	-8.2%
CC(C)NC(=O)Cn1c(=O)nc(-c2ccccc2)c2ccccc21	.	-21.9%	-5.1%[46.1 µM]	49.2	6.3%	?
Cc1ccc(Cn2nnc3c(=O)[nH]c(C4CCN(C(=O)c5cccs5)CC4)nc32)cc1	?	.	2.91µM*	.	-20.4%	.
CN=C1c2cc3cc(OC)ccc3n2CCN1Cc1ccccc1	11.2µM*	-27.4%	?	-28.5	-23.8%	?
CCc1cc(=S)n2c([nH]c3ccccc32)c1C#N	?	-24.9%	?	.	?	-23.9%
Cc1ccc(-c2noc(CCCC(=O)Nc3cccnc3)n2)cc1	?	?	?	-63.1*	?	-14.5%
CCOc1ccc(Oc2ccc(Cl)cc2NC(=O)CCNC(C)=O)cc1	-9.0%[46.1 µM]	-8.5%	-15.5%	-65.5*	-21.6%	i
Cn1cc([N+](=O)[O-])c(C(=O)Nc2nc(-c3ccc(Cl)cc3)cs2)n1	?	11.2µM*	?	-96.4*	?	.
Cc1nc2ccc(Cl)cc2c(-c2ccccc2)c1C(=O)N(C)C	.	.	.	-3.5	2.8%	.
COC(=O)c1c(C(=O)OC)c2c3cc(OC)c(OC)cc3ccn2c1C(=O)OC	23.4%[14.2 µM]	.	?	.	.	.
SMILES	Marburg entry inh	VACV Venus inh	Lassa entry inh	HCMV antiviral	FMDV antiviral	VACV mCherry inh
CCCCCCC(O)(c1ccccc1)C(CN1CCOCC1)c1ccccc1 (centres undefined)	.	.	.	-76.4*	?	.
OC1(C#CCN2CCCC2)CCCCC1	.	.	.	5.6	3.5%	.
CCCCn1c(N)c(N(CCC(C)C)C(=O)COC(=O)c2ccc([N+](=O)[O-])s2)c(=O)[nH]c1=O	-0.9%	?	1.1%	-95.0*	-22.8%	-13.1%
Cc1c(C#N)c(N)nc(Cl)c1C#N	?	-16.6%	?	-11.2	?	-23.7%
CCN(Cc1ccccc1)C(=O)COC(=O)c1cc(S(=O)(=O)Nc2c(C)n(C)n(-c3ccccc3)c2=O)ccc1C	-13.5%[46.1 µM]	-10.8%	-15.7%[46.1 µM]	-64.7*	14.2%	-4.3%
CCCCCN1C(=O)c2cc(OC)ccc2[C@@]2(C(=O)OCC)Cc3cc(OC)ccc3[C@@H]12	.	?	.	-104.9*	3.16µM*	?
Cn1cc([N+](=O)[O-])c(C(=O)Nc2ccc(C(=O)N3CCCCC3)cc2)n1	4.9%	-10.0%	0.2%	-34.5	13.4%	-24.2%
CCOc1ccc(NC(=O)C(=O)NCC(c2cccnc2)N2CCc3ccccc32)cc1 (centres undefined)	.	-29.8%	-3.4%[46.1 µM]	-65.6*	11.2µM*	-27.9%
O=C(Nc1ccnn1C1CCN(Cc2cccc(OCCO)c2)CC1)c1cccc(F)c1	-10.4%	-17.3%	-20.8%	76.1	-16.3%	-4.6%
C/C(=N\NC(=O)Cc1ccc(Cl)cc1)c1ccc(F)cc1	.	.	.	0.1	-15.7%	.
CSc1ccccc1C(=O)NCC1Cc2cccc(-c3ncccc3C)c2O1 (centres undefined)	.	-16.3%	.	.	-4.7%	i
COc1ccc(NC(=O)C(=O)NCC(c2cccnc2)N2CCc3ccccc32)cc1OC (centres undefined)	.	-14.0%	5.4%[46.1 µM]	11.3	-21.8%	-25.6%
CC(=O)NC(c1ccco1)c1cc(Cl)c2ccc(Cl)nc2c1O (centres undefined)	.	.	.	-28.7	0.0%	.
OC(c1ccc2c(c1)CN(Cc1cccn1-c1cccnc1)CCO2)C1CCCCC1 (centres undefined)	.	-13.8%	.	.	1.7%	-26.5%
COc1ccc(Nc2oc(COc3ccccc3OC)nc2C#N)cc1	?	-3.4%	?	-79.6*	11.5%	-12.4%
C=C1C(=O)O[C@H]2[C@H]1[C@H](OC(=O)CC(=O)O[C@@H]1C[C@@H](C)[C@@H]3C=CC(=O)[C@@]3(C)[C@H]3OC(=O)C(=C)[C@H]13)C[C@@H](C)[C@H]1C=CC(=O)[C@]12C	.	-26.7%	.	-38.0	-19.0%	?
Cc1c(N=C2N=C(NC(=O)c3ccc(F)cc3)c3ccccc32)c(=O)n(-c2ccccc2)n1C	?	-8.0%	9.6%	67.8	28.2µM*	i
O=C(c1cccc(F)c1F)N1CCOc2ccc(CN3CCC(Oc4cccnc4)CC3)cc2C1	.	-4.3%	.	.	-18.8%	10.6%
N#C[C@H](C(=O)NC1CC1)c1nc2ccccc2nc1N1CCN(C/C=C\c2ccccc2)CC1	0.0%	.	.	.	.	.
Cc1cccc(-n2c(O)c(C=Nc3ccccc3O)c3ccccc3c2=O)n1	?	5.5%	16.8%	-63.9*	-20.9%	-22.0%
O=C([C@@H]1CC=C[C@@H]2CCN(C3CCCCC3)C(=O)[C@@H]21)N1CCOCC1	.	-10.9%	.	.	.	i
CC(=O)NN=C1CCC(c2ccccc2)CC1 (centres undefined)	4.3%	-18.9%	1.0%	-20.9	-13.6%	-8.4%
